The structures appear in SMILES notation. The whole screen tested about 52,000 compounds, of which about 4,300 (8.3%) were called active. Cut-off read from the data, not from the text of the source: active = survival mostly below about 52% (no sharp cut-off); inactive = mostly above about 56%. Shown is part of a subset that was picked to be rich in actives.

This assay deals with DeltatarO mutant. Kind of assay: growth inhibition of S. aureus wild type versus tarO mutant, primary screen, teichoic acid synthesis inhibitors, RN4220, OD600 (AID 463173). The note with it: OD600, 18 h, active compounds read low, screened at 18.75 µg/mL (by protocol).
On to `Cc1ccc(C)c2sc(N3CCN(C(=O)c4ccco4)CC3)nc12`, for which the survival is 134% (inactive).

Regarding `CC(NC(=O)Nc1ccccc1C(F)(F)F)c1c(-n2cccc2)sc2c1CCCC2` (stereo not given), the survival was 104% (inactive).

On to `O=C(COc1ccc(S(=O)(=O)N2CCCC2)cc1)N1CCCC1`, for which the survival is 91% (inactive).

With `COc1cccc2c1Oc1ncccc1N(C(=O)CCC(=O)NCc1ccc(C)cc1)C2`, the survival is 81% (inactive).

Turning to `CCOc1ccc(Nc2oc(/C=C/c3ccc(OC)c(OC)c3)nc2C#N)cc1`, the survival is 55% (active). Regarding `CC(C)c1cc(C(=O)NC(C)c2ccccc2)no1` (stereo not given), the survival was 50% (inactive). The value for `Cc1cc2[nH]c(=O)c(=O)[nH]c2cc1S(=O)(=O)Nc1ccc(OC(F)(F)F)cc1` was 67% (inactive). The value for `Cc1ccc(NC(=O)c2nc(S(=O)(=O)Cc3cccc(C)c3)ncc2Cl)cc1` was -3% (active); that for `COc1ccc(C2CC(=O)c3cc(-c4nc(-c5cccc([N+](=O)[O-])c5)cs4)c(=O)n(-c4ccc(OC)cc4)c3C2)cc1` (stereo not given) was 57% (inactive). For the compound `Fc1ccccc1N1CCN(c2ncnc3c2nc2n3CCCC2)CC1`, the survival was 84% (inactive). For the compound `Cc1nc2c(c(SCC(=O)Nc3ccccc3C(F)(F)F)n1)CCC2`, the survival is 60% (inactive).

With `O=C(c1ccccc1)N1CCc2cc(CNS(=O)(=O)c3ccccc3Cl)ccc21`, the survival is 78% (inactive). `CCOc1ccccc1NC(=O)Cn1ccn(-c2ccccc2)c(=O)c1=O`: the survival was 49% (inactive). Regarding `COc1ccccc1NC(=O)CSc1nc(-c2ccc(C)cc2)nc2c1Cc1c(CO)cnc(C)c1O2`, the survival is 49% (active). `Cc1oc2c(cc(NS(=O)(=O)c3ccc(F)cc3)c3ccccc32)c1C(=O)OCc1ccccc1`: the survival was 54% (inactive).

`Cc1nc(N2CCOCC2)c2c(C(=O)N(C)Cc3ccccc3)c(C)oc2n1`: the survival was 118% (inactive). With `CSc1ncc(C(=O)Nc2ccccc2C(F)(F)F)c(-c2ccccc2)n1`, the survival is 117% (inactive). With `Cc1cccc(CNC(=O)c2ccc(Cn3c(=O)c4cccn4c4cccnc43)cc2)c1`, the survival was 48% (active). As for `Cn1c(/C(C#N)=C/c2ccccc2Br)nc2ccccc21`, the survival was 79% (inactive). Regarding `O=C(CSc1nc(=O)[nH]c2c1CCC2)NCc1ccc(Cl)cc1`, the survival was 67% (inactive).

Turning to `COc1ccccc1N1CCN(C(=O)COc2ccccc2C#N)CC1`, the survival was 81% (inactive). In the case of `Cc1ccc2nc(NC(=O)c3cc(=O)c4cc(C)c(C)cc4o3)sc2c1`, the survival is 54% (inactive).

As to `Cc1ccc2onc(CC(=O)Nc3cccc(C(F)(F)F)c3)c2c1`, the survival is 54% (inactive).

With `CCn1nc(C)c2c(-c3ccccc3)cc(=O)n(C(C)C(=O)NCCc3ccc(OC)c(OC)c3)c21` (stereo not given), the survival is 92% (inactive).

With `CCOc1ccc(S(=O)(=O)n2nc(C)c(S(=O)(=O)N3CCCCCC3)c2C)cc1`, the survival was 115% (inactive).

Values taken from PubChem BioAssay AID463173 (ICCB-Longwood Screening Facility, Harvard Medical School, 2010).
